A selection: hits, their analogues and other compounds. The true share with any hit is near 4.1%.
tim10-1 inh: tim10-1 yeast growth inhibition. S. cerevisiae tim10-1 ts strain growth, BacTiter-Glo, 24 h. AID 463190. 2.2% of 330,000 active. inhibition, % at 20 µM;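 active = inhibition of at least 40%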;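 note: mutant grown at 25 °C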
NALP3 yeast inh: inhibitors of NALP3 inflammasome in yeast; Yeast reconstituted NLRP3/ASC/caspase-1, beta-gal luminescence, 24 h; 0.39% of 330,000 active; AID 2825; inhibition, % at 10 µM;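 active = inhibition of 50% or more; inactive = inhibition below 50%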
PfHsp90 yeast 2: growth inhibition of yeast expressing Plasmodium Hsp90; inhibition, % at 9.4 µM; 0.32% of 310,000 active; S. cerevisiae expressing PfHsp90, BacTiter-Glo ATP, 48 h; yeast lacking PDR1 and PDR3 efflux regulators;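 active = every replicate shows inhibition above about 80%, whatever the replicate mean, limit read from the data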
TIM10 inh: TIM10 yeast growth inhibition; inhibition, % at 10 µM; AID 463195; 1.4% of 330,000 active; S. cerevisiae TIM10 strain growth, BacTiter-Glo luminescence, 24 h;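 active = inhibition of 40% or more at the single tested concentration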;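 note: wild-type TIM10 isogenic control strain grown at permissive 25 °C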
tim23-1 inh: tim23-1 yeast growth inhibition; S. cerevisiae tim23-1 growth, BacTiter-Glo luminescence, 24 h; inhibition, % at 20 µM; 1.3% of 330,000 active; AID 463212;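 active = growth inhibition of the mutant yeast at or above 50%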;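 note: temperature-sensitive mutant grown at 25 °C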
NALP1 yeast inh: NALP1 inhibition; inhibition, % at 10 µM; S. cerevisiae NALP1/ASC/caspase-1 growth, X-gal OD620, 72 h; 0.61% of 280,000 active; AID 2071; in the data active = inhibition mostly above about 24%, no sharp cut-off; inactive = mostly below about 32%
tim10 confirm: TIM10 yeast growth inhibition, confirmed; shares compounds with TIM10 inh; 63% of 4,600 active; inhibition, % at 10 µM; S. cerevisiae tim10 strain growth, BacTiter-Glo luminescence, 24 h;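 active = inhibition of yeast growth at or above a set limit in either of two replicates at 10 µM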; note: this counterscreen used the strain with wild-type TIM10
tim23-1 confirm: confirmation of tim23-1 mutant yeast growth inhibitors | shares compounds with tim23-1 inh | S. cerevisiae tim23-1 growth, BacTiter-Glo luminescence, 24 h | inhibition, % at 20 µM | 83% of 4,400 active;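 active = inhibition above about 39% in either of two replicate wells at 20 µM, limit read from the data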;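 note: temperature-sensitive tim23-1 mutant grown at 25 °C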
Numbers stand for hits.

How did O/N=C/c1ccccc1OCc1ccc(Cl)cc1 do in these assays?
tim10-1 inh: inactive; NALP3 yeast inh: inactive; PfHsp90 yeast 2: inactive; TIM10 inh: 42; tim23-1 inh: 52; NALP1 yeast inh: inactive; tim10 confirm: inactive; tim23-1 confirm: 59

What do the screens show for `O=C(Cn1c(NCCO)nc2ccccc21)Nc1ccc2c(c1)OCCCO2`?
tim10-1 inh: inactive; NALP3 yeast inh: inactive; PfHsp90 yeast 2: inactive; TIM10 inh: inactive; tim23-1 inh: inactive

Results for Cc1nn2c(N3CCOCC3)c3c(nc2c1-c1ccccc1)CCCC3 ?
tim10-1 inh: inactive; NALP3 yeast inh: inactive; PfHsp90 yeast 2: inactive; TIM10 inh: inactive; tim23-1 inh: inactive; NALP1 yeast inh: inactive

What do the screens show for `Cc1nc(C)c(-c2csc(Nc3ccccn3)n2)s1`?
tim10-1 inh: inactive; NALP3 yeast inh: inactive; PfHsp90 yeast 2: inactive; TIM10 inh: 48; tim23-1 inh: 54; NALP1 yeast inh: inactive; tim10 confirm: 47; tim23-1 confirm: 45

How did CC(C)CN1C(=O)c2ccc(NC(=O)c3cccs3)cc2C1=O do in these assays?
tim10-1 inh: inactive; NALP3 yeast inh: inactive; PfHsp90 yeast 2: inactive; TIM10 inh: 46; tim23-1 inh: 53; NALP1 yeast inh: inactive; tim10 confirm: 50; tim23-1 confirm: 54

Results for Cc1cc(Cl)n2ncc(-c3ccccc3)c2n1 ?
tim10-1 inh: inactive; NALP3 yeast inh: inactive; PfHsp90 yeast 2: inactive; TIM10 inh: inactive; tim23-1 inh: inactive; NALP1 yeast inh: inactive

What do the screens show for `COC(CNS(=O)(=O)c1cc2c3c(c1)CCN3C(=O)CC2)OC`?
tim10-1 inh: inactive; NALP3 yeast inh: inactive; PfHsp90 yeast 2: inactive; TIM10 inh: inactive; tim23-1 inh: inactive; NALP1 yeast inh: inactive

What do the screens show for `NS(=O)(=O)c1ccc(NC(=O)CN2CCc3ccccc3C2)cc1`?
tim10-1 inh: inactive; NALP3 yeast inh: inactive; PfHsp90 yeast 2: inactive; TIM10 inh: inactive; tim23-1 inh: inactive; NALP1 yeast inh: inactive

Results for Oc1c(CN2CCc3ccccc3C2)cc(Cl)c2cccnc12 ?
tim10-1 inh: inactive; NALP3 yeast inh: inactive; PfHsp90 yeast 2: 102; TIM10 inh: 43; tim23-1 inh: 56; NALP1 yeast inh: inactive; tim10 confirm: 41; tim23-1 confirm: 54

What do the screens show for `NC(=O)c1oc2ccccc2c1NC(=O)c1ccc([N+](=O)[O-])o1`?
tim10-1 inh: inactive; NALP3 yeast inh: inactive; PfHsp90 yeast 2: inactive; TIM10 inh: 57; tim23-1 inh: 66; NALP1 yeast inh: inactive; tim10 confirm: 66; tim23-1 confirm: 59

Results for CCOc1ccc(NC2c3ccccc3C(=O)N2Cc2ccc3c(c2)OCO3)cc1 (stereo not given) ?
tim10-1 inh: inactive; NALP3 yeast inh: inactive; PfHsp90 yeast 2: inactive; TIM10 inh: inactive; tim23-1 inh: inactive; NALP1 yeast inh: inactive

How did O=C(CCS(=O)(=O)c1ccccc1Cl)NCCC1=CCCCC1 do in these assays?
tim10-1 inh: inactive; NALP3 yeast inh: inactive; PfHsp90 yeast 2: inactive; TIM10 inh: inactive; tim23-1 inh: inactive; NALP1 yeast inh: inactive

What do the screens show for `O=C(Nc1ccc(N2CCCC2)c(Cl)c1)c1cccs1`?
tim10-1 inh: inactive; NALP3 yeast inh: inactive; PfHsp90 yeast 2: inactive; TIM10 inh: 45; tim23-1 inh: 50; NALP1 yeast inh: inactive; tim10 confirm: 34; tim23-1 confirm: 55

What do the screens show for `Oc1c(C=Nc2ccccc2)sc2ccccc12`?
tim10-1 inh: inactive; NALP3 yeast inh: inactive; PfHsp90 yeast 2: inactive; TIM10 inh: 40; tim23-1 inh: 66; NALP1 yeast inh: inactive; tim10 confirm: 45; tim23-1 confirm: 62

Results for Cc1ccc(O)c(N=NC2=C(O)CC(C)(C)CC2=O)c1 ?
tim10-1 inh: inactive; NALP3 yeast inh: inactive; PfHsp90 yeast 2: inactive; TIM10 inh: 43; tim23-1 inh: 61; NALP1 yeast inh: inactive; tim10 confirm: inactive; tim23-1 confirm: 52

Results for CCN(CC)C(=O)c1nc[nH]c1C(=O)N1CCc2ccccc2C1 ?
tim10-1 inh: inactive; NALP3 yeast inh: inactive; PfHsp90 yeast 2: inactive; TIM10 inh: inactive; tim23-1 inh: inactive

What do the screens show for `O=C(Nc1ccc2c(c1)OCCO2)c1cccs1`?
tim10-1 inh: inactive; NALP3 yeast inh: inactive; PfHsp90 yeast 2: inactive; TIM10 inh: 45; tim23-1 inh: 56; tim10 confirm: 50; tim23-1 confirm: 65

Results for Nc1ccc(C(=O)c2cccs2)cn1 ?
tim10-1 inh: inactive; NALP3 yeast inh: inactive; PfHsp90 yeast 2: inactive; TIM10 inh: inactive; tim23-1 inh: inactive; NALP1 yeast inh: inactive

Results for CC(c1ccccc1)N1CCn2c(nc3cc(NC(=O)c4cccs4)ccc32)C1 (stereo not given) ?
tim10-1 inh: inactive; NALP3 yeast inh: inactive; PfHsp90 yeast 2: inactive; TIM10 inh: 44; tim23-1 inh: 53; NALP1 yeast inh: inactive; tim10 confirm: 32; tim23-1 confirm: 64

What do the screens show for `CCOC(=O)c1c(N)sc(C(=O)Nc2ccccc2)c1C`?
tim10-1 inh: inactive; NALP3 yeast inh: inactive; PfHsp90 yeast 2: inactive; TIM10 inh: 41; tim23-1 inh: 55; NALP1 yeast inh: inactive; tim10 confirm: inactive; tim23-1 confirm: 68

What do the screens show for `COc1cccc(O)c1CN1CCC(Oc2ccc(C(=O)NCc3ccccn3)cc2)CC1`?
tim10-1 inh: inactive; NALP3 yeast inh: inactive; PfHsp90 yeast 2: inactive; TIM10 inh: inactive; tim23-1 inh: inactive; NALP1 yeast inh: inactive

Results for O=C(Nc1ccc(S(=O)(=O)Nc2cnc3ccccc3n2)cc1)c1ccc([N+](=O)[O-])cc1Cl ?
tim10-1 inh: inactive; NALP3 yeast inh: inactive; PfHsp90 yeast 2: inactive; TIM10 inh: inactive; tim23-1 inh: inactive; NALP1 yeast inh: inactive

What do the screens show for `CC(C)CN1C(=O)c2ccc(NC(=O)c3ccccc3F)cc2C1=O`?
tim10-1 inh: inactive; NALP3 yeast inh: inactive; PfHsp90 yeast 2: inactive; TIM10 inh: inactive; tim23-1 inh: inactive; NALP1 yeast inh: inactive

How did O=C(Nc1cccc(Br)c1)c1ccn[nH]1 do in these assays?
tim10-1 inh: inactive; NALP3 yeast inh: inactive; PfHsp90 yeast 2: inactive; TIM10 inh: 59; tim23-1 inh: 57; NALP1 yeast inh: inactive; tim10 confirm: 41; tim23-1 confirm: 60

How did CCOc1ccc(NC(=O)[C@@H]2CCC(=O)N2C2OC(=O)c3ccccc32)cc1 (stereo not given in full) do in these assays?
tim10-1 inh: inactive; NALP3 yeast inh: inactive; PfHsp90 yeast 2: inactive; TIM10 inh: inactive; tim23-1 inh: inactive; NALP1 yeast inh: inactive

Results for COc1cccc(N/N=C/c2cccc(Br)c2O)c1 ?
tim10-1 inh: inactive; NALP3 yeast inh: inactive; PfHsp90 yeast 2: inactive; TIM10 inh: 57; tim23-1 inh: 58; NALP1 yeast inh: inactive; tim10 confirm: 36; tim23-1 confirm: 69

What do the screens show for `COc1ccccc1C(=O)NC(=S)/C=C1/N(C)c2ccccc2C1(C)C`?
tim10-1 inh: inactive; NALP3 yeast inh: inactive; PfHsp90 yeast 2: inactive; TIM10 inh: 44; tim23-1 inh: 51; NALP1 yeast inh: inactive; tim10 confirm: inactive; tim23-1 confirm: 42
